From PubChem BioAssay (NCATS)
Results filed as inconclusive are left out. A number with no mark means an inactive call. Active and inactive are the calls of the source. Calls follow the shape of the dose curve; as a rule, active = well fitted cell-killing curve with a large enough effect; inconclusive = small, poorly fitted or top-dose-only effect, or effect the other way; inactive = no such curve, though single readings can be large or run the other way.

Experiments:
[1] = Quantitative High-Throughput drug screen in 47 multiple myeloma cell lines against the NCATS MIPE library collection: OCIMY1_PLB cell viability assay (AID 1918979); also: nearly all actives have a fitted effect of over 35% in size
Procedure, shortened: (§1)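 qHTS format: cells plated (500/well), pin-dosed with MIPE 4.0 compounds, kept 48 h at 37 °C. Readout was CellTiter-Glo luminescence, median RLU.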

[2] = Quantitative High-Throughput drug screen in 47 multiple myeloma cell lines against the NCATS MIPE library collection: MM1S_ATCC cell viability assay (AID 1918980); also: nearly all actives have a fitted effect of over 45% in size
Procedure, shortened: as §1

[3] = Quantitative High-Throughput drug screen in 47 multiple myeloma cell lines against the NCATS MIPE library collection: MM1R_ATCC cell viability assay (AID 1918981); also: nearly all actives have a fitted effect of over 35% in size
Procedure, shortened: as §1

[4] = Quantitative High-Throughput drug screen in 47 multiple myeloma cell lines against the NCATS MIPE library collection: LP1_DSMZ cell viability assay (AID 1918982); also: nearly all actives have a fitted effect of over 35% in size
Procedure, shortened: as §1

[5] = Quantitative High-Throughput drug screen in 47 multiple myeloma cell lines against the NCATS MIPE library collection: KMS28PE_JCRB cell viability assay (AID 1918983); also: nearly all actives have a fitted effect of over 35% in size
Procedure, shortened: as §1

[6] = Quantitative High-Throughput drug screen in 47 multiple myeloma cell lines against the NCATS MIPE library collection: L363_DSMZ cell viability assay (AID 1918984); also: nearly all actives have a fitted effect of over 40% in size
Procedure, shortened: as §1

[7] = Quantitative High-Throughput drug screen in 47 multiple myeloma cell lines against the NCATS MIPE library collection: KMS34_JCRB cell viability assay (AID 1918985); also: nearly all actives have a fitted effect of over 40% in size
Procedure, shortened: as §1

[8] = Quantitative High-Throughput drug screen in 47 multiple myeloma cell lines against the NCATS MIPE library collection: OCIMY7_PLB cell viability assay (AID 1918987); conditions: OCI-MY7 myeloma viability, CellTiter-Glo ATP, 48 h; viability (% of DMSO): at 45.8 µM (top of the series); also: nearly all actives have a fitted effect of over 65% in size
Procedure, shortened: as §1

[9] = Quantitative High-Throughput drug screen in 47 multiple myeloma cell lines against the NCATS MIPE library collection: OCIMY5_PLB cell viability assay (AID 1918988); also: nearly all actives have a fitted effect of over 65% in size
Procedure, shortened: as §1

[10] = Quantitative High-Throughput drug screen in 47 multiple myeloma cell lines against the NCATS MIPE library collection: OPM1_PLB cell viability assay (AID 1918989); also: nearly all actives have a fitted effect of over 40% in size
Procedure, shortened: as §1

[11] = Quantitative High-Throughput drug screen in 47 multiple myeloma cell lines against the NCATS MIPE library collection: SKMM1_PLB cell viability assay (AID 1919863); conditions: SKMM1 myeloma viability, CellTiter-Glo ATP, 48 h; viability: stronger effect = lower value; also: nearly all actives have a fitted effect of over 35% in size
Procedure, shortened: as §1

[12] = Quantitative High-Throughput drug screen in 47 multiple myeloma cell lines against the NCATS MIPE library collection: U266_ATCC cell viability assay (AID 1919864); also: nearly all actives have a fitted effect of over 35% in size
Procedure, shortened: as §1

[13] = Quantitative High-Throughput drug screen in 47 multiple myeloma cell lines against the NCATS MIPE library collection: XG6_PLB cell viability assay (AID 1919865); also: nearly all actives have a fitted effect of over 40% in size
Procedure, shortened: as §1

[14] = Quantitative High-Throughput drug screen in 47 multiple myeloma cell lines against the NCATS MIPE library collection: XG1_PLB cell viability assay (AID 1919866); also: nearly all actives have a fitted effect of over 35% in size
Procedure, shortened: as §1

[15] = Quantitative High-Throughput drug screen in 47 multiple myeloma cell lines against the NCATS MIPE library collection: VP6_DJ cell viability assay (AID 1919867); also: nearly all actives have a fitted effect of over 40% in size
Procedure, shortened: as §1

[16] = Quantitative High-Throughput drug screen in 47 multiple myeloma cell lines against the NCATS MIPE library collection: PE2_PLB cell viability assay (AID 1919869); also: nearly all actives have a fitted effect of over 35% in size
Procedure, shortened: as §1

[17] = Quantitative High-Throughput drug screen in 47 multiple myeloma cell lines against the NCATS MIPE library collection: PCM6_Riken cell viability assay (AID 1919870); also: nearly all actives have a fitted effect of over 30% in size
Procedure, shortened: as §1

[18] = Quantitative High-Throughput drug screen in 47 multiple myeloma cell lines against the NCATS MIPE library collection: RPMI8226_ATCC cell viability assay (AID 1919871); also: nearly all actives have a fitted effect of over 30% in size
Procedure, shortened: as §1

[19] = Quantitative High-Throughput drug screen in 47 multiple myeloma cell lines against the NCATS MIPE library collection: OPM2_DSMZ cell viability assay (AID 1919872); also: nearly all actives have a fitted effect of over 30% in size
Procedure, shortened: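 We plated 500 myeloma cells per well, pinned in MIPE 4.0 compounds, and incubated for 48 hours at 37C. ATP was then quantified with CellTiter-Glo, with DMSO and media-only wells defining 100% and 0%.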

[20] = Quantitative High-Throughput drug screen in 47 multiple myeloma cell lines against the NCATS MIPE library collection: UTMC2_PLB cell viability assay (AID 1919868); conditions: CellTiter-Glo ATP luminescence, 48 h; viability (% of DMSO control): at 45.8 µM (top of the series); also: nearly all actives have a fitted effect of over 55% in size
Procedure, shortened: as §1
Potency is read from the fitted curve at half-maximal effect.

C[C@@]12C(=O)OC(=O)[C@@]1(C)C1CCC2O1
Potency [1]: 5.26 µM (active) | Potency [2]: 1.66 µM (active) | Potency [3]: 2.35 µM (active) | Potency [4]: 3.72 µM (active) | Potency [5]: 2.35 µM (active) | Potency [6]: 3.72 µM (active) | Potency [7]: 0.833 µM (active) | Potency [8]: 0.743 µM (active) | Potency [9]: 2.96 µM (active) | Potency [10]: 0.372 µM (active) | Potency [11]: 7.43 µM (active) | Potency [12]: 1.66 µM (active) | Potency [13]: 4.18 µM (active) | Potency [14]: 2.64 µM (active) | Potency [15]: 2.35 µM (active) | Potency [16]: 2.64 µM (active) | Potency [17]: 2.35 µM (active) | Potency [18]: 2.96 µM (active)

NC[C@H]1O[C@H](O[C@H]2[C@@H](O)[C@@H](O[C@H]3O[C@H](CO)[C@@H](O)[C@H](N)[C@@H]3O)[C@H](N)C[C@@H]2N)[C@H](N)C[C@H]1O
Potency [1]: inactive | Potency [2]: inactive | Potency [3]: inactive | Potency [4]: inactive | Potency [5]: inactive | Potency [6]: inactive | Potency [7]: inactive | Potency [9]: inactive | Potency [12]: inactive | Potency [13]: inactive | Potency [14]: inactive | Potency [15]: inactive | Potency [16]: inactive | Potency [17]: inactive | Potency [19]: inactive

CC(C=CC1=C(C)CCCC1(C)C)=CC=CC(C)=CC(=O)Nc1ccc(O)cc1
Potency [1]: 21.5 µM (active) | Potency [2]: 48.1 µM (active) | Potency [3]: 17.1 µM (active) | Potency [4]: 17.1 µM (active) | Potency [5]: 21.5 µM (active) | Potency [7]: 17.1 µM (active) | Potency [8]: 4.29 µM (active) | Potency [9]: 9.59 µM (active) | Potency [10]: 3.4 µM (active) | Potency [11]: 19.1 µM (active) | Potency [12]: 38.2 µM (active) | Potency [13]: 13.6 µM (active) | Potency [14]: 15.2 µM (active) | Potency [20]: 15.2 µM (active) | Potency [16]: 12.1 µM (active) | Potency [17]: 13.6 µM (active) | Potency [18]: 24.1 µM (active)

CC(=O)N[C@H]1[C@@H]([C@H](O)[C@H](O)CO)OC(C(=O)O)=C[C@@H]1N=C(N)N
Potency [1]: inactive | Potency [2]: inactive | Potency [3]: inactive | Potency [4]: inactive | Potency [5]: inactive | Potency [6]: inactive | Potency [7]: inactive | Potency [10]: inactive | Potency [14]: inactive | Potency [15]: inactive | Potency [16]: inactive | Potency [17]: inactive | Potency [18]: inactive | Potency [19]: inactive

O=C(C=CC#Cc1cccc(NS(=O)(=O)c2ccccc2)c1)NO
Potency [1]: 2.96 µM (active) | Potency [2]: 1.87 µM (active) | Potency [3]: 1.48 µM (active) | Potency [4]: 0.935 µM (active) | Potency [5]: 1.87 µM (active) | Potency [7]: 0.935 µM (active) | Potency [8]: 0.372 µM (active) | Potency [9]: 1.18 µM (active) | Potency [10]: 2.35 µM (active) | Potency [11]: 2.35 µM (active) | Potency [12]: 2.09 µM (active) | Potency [14]: 1.87 µM (active) | Potency [15]: 1.18 µM (active) | Potency [20]: 0.833 µM (active) | Potency [16]: 3.32 µM (active) | Potency [17]: 1.66 µM (active) | Potency [18]: 2.64 µM (active) | Potency [19]: 2.35 µM (active)

C=C1C[C@@]2(O)O[C@@]3(C[C@H]2C(C)C)[C@H](C)CC[C@H]13
Potency [1]: inactive | Potency [2]: 1.48 µM (active) | Potency [3]: inactive | Potency [4]: inactive | Potency [5]: inactive | Potency [7]: inactive | Potency [9]: inactive | Potency [10]: inactive | viability [11]: 114% | Potency [12]: inactive | Potency [13]: inactive | Potency [14]: inactive | Potency [15]: inactive | Potency [16]: inactive | Potency [17]: inactive | Potency [18]: inactive | Potency [19]: inactive

COc1ccc(S(=O)(=O)Nc2cc(-c3c(O)ccc4ccccc34)c(O)c3ccccc23)cc1
Potency [1]: 10.5 µM (active) | Potency [2]: 2.35 µM (active) | Potency [3]: 23.5 µM (active) | Potency [4]: 16.6 µM (active) | Potency [6]: 2.64 µM (active) | Potency [7]: 10.5 µM (active) | Potency [8]: 2.64 µM (active) | Potency [9]: 20.9 µM (active) | Potency [10]: 9.35 µM (active) | Potency [11]: 20.9 µM (active) | Potency [12]: 2.35 µM (active) | Potency [13]: 5.9 µM (active) | Potency [14]: 5.26 µM (active) | Potency [15]: 9.35 µM (active) | Potency [20]: 16.6 µM (active) | Potency [16]: 1.48 µM (active) | Potency [17]: 5.26 µM (active) | Potency [18]: 23.5 µM (active) | Potency [19]: 11.8 µM (active)

COc1cc(O)c2c(c1)C1OC1C[C@H](O)[C@H](O)C(=O)C=CC[C@H](C)OC2=O (some centres not stated)
Potency [1]: 5.26 µM (active) | Potency [2]: 2.96 µM (active) | Potency [3]: 2.64 µM (active) | Potency [5]: 5.9 µM (active) | Potency [6]: 2.35 µM (active) | Potency [7]: 2.35 µM (active) | Potency [8]: 0.372 µM (active) | Potency [9]: 3.72 µM (active) | Potency [10]: 5.26 µM (active) | Potency [11]: 4.69 µM (active) | Potency [12]: 4.69 µM (active) | Potency [13]: 4.69 µM (active) | Potency [14]: 2.64 µM (active) | Potency [16]: 2.35 µM (active) | Potency [17]: 2.35 µM (active) | Potency [18]: 3.72 µM (active) | Potency [19]: 2.64 µM (active)

Cc1ccc([N+](=O)[O-])cc1S(=O)(=O)N(C)N=Cc1cnc2ccc(Br)cn12
Potency [1]: 0.0526 µM (active) | Potency [2]: 0.0296 µM (active) | Potency [3]: 0.0332 µM (active) | Potency [4]: 0.0264 µM (active) | Potency [5]: 0.0418 µM (active) | Potency [7]: 0.0148 µM (active) | Potency [9]: 0.0187 µM (active) | Potency [10]: 0.0083 µM (active) | Potency [11]: 0.0526 µM (active) | Potency [12]: 0.0209 µM (active) | Potency [16]: 0.0074 µM (active) | Potency [18]: 0.0469 µM (active)
